Measured values as given in PubChem BioAssay (Tox21).
Records with an inconclusive call do not appear. Active and inactive are the calls of the source. Calls follow the shape of the full dose curve.

Legend:
[1] = target: Acetylcholinesterase (Homo sapiens) (UniProt P22303); experiment: Acetylcholinesterase (AChE) small molecule antagonists: enzyme-based qHTS assay (AID 1347397); settings: Potency: AChE enzyme activity inhibition; outcome: AChE enzyme activity inhibition; also: nearly all actives have a fitted effect of over 55% in size
Summary of the method: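 Recombinant human AChE, dispensed at 50 mU/mL, was preincubated with Tox21 10K compounds or DMSO vehicle for 30 min at room temperature. DTNB plus acetylthiocholine was then added, and thiocholine was measured colorimetrically after a further 10 min.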

[2] = target: Acetylcholinesterase (Homo sapiens) (UniProt P22303); experiment: Acetylcholinesterase (AChE) small molecule antagonists: fluorescence cell-based qHTS assay (AID 1347398); settings: Potency: AChE activity; outcome: AChE activity; also: nearly all actives have a fitted effect of over 50% in size
Summary of the method: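 Human SH-SY5Y cells were plated overnight at 37 C, exposed to compound for 30 min at 37 C, 5% CO2, then given acetylthiocholine plus Thiolite Green for 40 min at room temperature; thiocholine fluorescence (Ex/Em 490/520 nm) reports endogenous AChE activity.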

[3] = target: Acetylcholinesterase (Homo sapiens) (UniProt P22303); experiment: Acetylcholinesterase (AChE) small molecule antagonists: enzyme-based qHTS assay with human liver microsomes (AID 1347399); settings: Potency: qHTS inhibition; outcome: qHTS inhibition; also: nearly all actives have a fitted effect of over 60% in size
Summary of the method: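 Recombinant human AChE (50 mU/mL in the enzyme mix) and human liver microsomes (0.25 mg/mL final) were preincubated with compound and NADPH (0.25 mg/mL final) for 30 min at 37 C. Acetylthiocholine/DTNB was then added; thiocholine was read colorimetrically after 10 min at room temperature.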

Measured: Potency

Sequence of Acetylcholinesterase (Homo sapiens) (P22303 whole entry, looked up): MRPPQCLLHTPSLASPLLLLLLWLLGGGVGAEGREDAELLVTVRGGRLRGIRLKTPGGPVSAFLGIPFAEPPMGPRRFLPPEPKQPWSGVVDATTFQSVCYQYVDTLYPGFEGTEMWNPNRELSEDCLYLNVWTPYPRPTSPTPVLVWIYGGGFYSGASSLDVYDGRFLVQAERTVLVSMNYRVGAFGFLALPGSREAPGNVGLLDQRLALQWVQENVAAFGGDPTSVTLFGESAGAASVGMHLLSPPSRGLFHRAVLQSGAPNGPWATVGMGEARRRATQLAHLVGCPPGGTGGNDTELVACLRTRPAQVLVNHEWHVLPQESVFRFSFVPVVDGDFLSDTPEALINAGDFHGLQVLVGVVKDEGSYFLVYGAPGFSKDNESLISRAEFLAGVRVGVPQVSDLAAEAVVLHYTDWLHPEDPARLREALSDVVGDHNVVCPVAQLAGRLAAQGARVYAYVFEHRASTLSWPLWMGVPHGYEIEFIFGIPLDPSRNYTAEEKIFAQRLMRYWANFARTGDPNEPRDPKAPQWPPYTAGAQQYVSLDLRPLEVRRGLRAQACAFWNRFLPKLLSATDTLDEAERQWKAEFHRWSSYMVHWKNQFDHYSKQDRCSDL

NNC(=O)c1ccncc1
inactive: all assays above
